Reference: the supplement of paper PMC4840960
Structures can show the parent of a compound that is named as a salt. ± gives the standard deviation of the averaged measurements.

Key:
[1] = tested on: E18 rat cortical neuron-glia co-culture; assay: fiber score / MBP score (myelination specific beyond OL differentiation) (ratio); higher = more myelination-specific MBP alignment; settings: treatment time: 8 days (DIV5-DIV13)
Outline: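 Reported values are fiber score (continuous MBP fiber length per Olig2+ nucleus) divided by MBP score (thresholded MBP area × intensity per Olig2+ nucleus). They come from primary E18 rat cortical co-cultures treated with library compounds at 1 or 5 µM in myelination medium from DIV5 to DIV13, then fixed in 4 % paraformaldehyde, immunostained for MBP and Olig2 with DAPI, and analysed over four 10X fields per well in duplicate wells.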

[2] = tested on: E18 rat cortical neuron-glia co-culture; assay: myelination (MBP fiber length per Olig2+ nucleus), % of 1 µM DAPT response (DMSO = 0) (% of DAPT); higher = more myelination, active = 50 or more; settings: treatment time: 8 days (DIV5-DIV13)
Outline: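 Rat cortical co-cultures from E18 tissue were dissociated with papain and plated at 20,000 cells/well on 96-well plates coated with poly-d-lysine/laminin. From DIV5 to DIV13, library compounds were added at 1 or 5 µM in myelination medium. After fixation in 4 % paraformaldehyde, cultures were immunostained for MBP and Olig2 and counterstained with DAPI, and four 10X fields were analysed in each of duplicate wells. The myelination value is the length of continuous straight MBP fibers per Olig2+ nucleus, normalised so that 0.1 % DMSO is 0 and a 1 µM positive control is 100.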

SMILES	fiber score / MBP score ([1]; 1 µM)	fiber score / MBP score ([1]; 5 µM)	myelination ([2]; 1 µM)	myelination ([2]; 5 µM)
Cn1c(=O)c2nc[nH]c2n(C)c1=O [Theophylline]	0.93	0.671	-7.88 (inactive)	-20.2 (inactive)
CCC(=O)O[C@@H]1CC(=O)O[C@H](C)C/C=C/C=C/[C@H](O)[C@H](C)C[C@H](CC=O)[C@H](O[C@@H]2O[C@H](C)[C@@H](O[C@H]3C[C@@](C)(O)[C@@H](OC(=O)CC)[C@H](C)O3)[C@H](N(C)C)[C@H]2O)[C@H]1OC [Midecamycin]	0.757	1.13	-9.01 (inactive)	1.11 (inactive)
CN1CCN(CCCN2c3ccccc3Sc3ccc(Cl)cc32)CC1 [Prochlorperazine]	0.297	1.56	-45.4 (inactive)	-29.6 (inactive)
CCC1=C[C@@H]2CN(C1)Cc1c([nH]c3ccccc13)[C@@](C(=O)OC)(c1cc3c(cc1OC)N(C)[C@H]1[C@@](O)(C(=O)OC)[C@H](OC(C)=O)[C@]4(CC)C=CCN5CC[C@]31[C@@H]54)C2 [Vinorelbine]	0.944	0.453	-6.45 (inactive)	-26.1 (inactive)
NC(Cc1cc(I)c(Oc2cc(I)c(O)c(I)c2)c(I)c1)C(=O)O (stereo unspecified) [Thyroxine]	0.768	1.19	-4.45 (inactive)	32 (inactive)
C[C@]12C[C@H](O)[C@H]3[C@@H](CCC4=CC(=O)CC[C@@]43C)[C@@H]1CC[C@@H]2C(=O)CO [Corticosterone]	0.706	0.702	-7.15 (inactive)	-4.49 (inactive)
COc1ccc(C2CNC(=O)C2)cc1OC1CCCC1 (stereo unspecified) [Rolipram]	0.626	0.618	-51.4 (inactive)	-53.6 (inactive)
CCOC(=O)[C@H](CCc1ccccc1)N[C@H]1CCc2ccccc2N(CC(=O)O)C1=O [Benazepril]	0.766	0.971	-15.3 (inactive)	-6.97 (inactive)
Cc1cn([C@H]2C=C[C@@H](CO)O2)c(=O)[nH]c1=O [Stavudine]	0.646 ± 0.15	0.637 ± 0.27	-12.8 (inactive)	-8.63 (inactive)
Cn1c(NCCN(CCO)CCCc2ccc([N+](=O)[O-])cc2)cc(=O)n(C)c1=O [Nifekalant]	0.616	0.616	-9.01 (inactive)	-19.6 (inactive)
C[C@]12CCC(=O)C=C1CC[C@@H]1[C@@H]2[C@@H](O)C[C@@]2(C)[C@H]1CC[C@]2(O)C(=O)CO [Hydrocortisone]	0.712 ± 0.026	0.656 ± 0.11	-10.9 (inactive)	-10.2 (inactive)
O=C(O)COCCN1CCN(C(c2ccccc2)c2ccc(Cl)cc2)CC1 (stereo unspecified) [Cetirizine]	0.908	1.11	-5.85 (inactive)	-4.35 (inactive)
COc1ccccc1N1CCN(CC(O)COc2cccc3ccccc23)CC1 (stereo unspecified) [Naftopidil]	0.655	0.695	-33.5 (inactive)	15 (inactive)
CC(=O)NCCCCCCNC(C)=O [Hexamethylene bisacetamide]	0.663	0.981	-0.00866 (inactive)	-2.54 (inactive)
O=C(CCCN1CC=C(n2c(=O)[nH]c3ccccc32)CC1)c1ccc(F)cc1 [Droperidol]	0.863	0.601	-4.1 (inactive)	-16.6 (inactive)
OCCN1C[C@H](O)[C@@H](O)[C@H](O)[C@H]1CO [Miglitol]	0.881	0.788	-7.81 (inactive)	-16.8 (inactive)
O=C1c2c(O)cc(O)cc2OC(c2ccc(O)c(O)c2)C1O (stereo unspecified) [Taxifolin]	0.697	0.943	-33.2 (inactive)	-8.22 (inactive)
CC1Cc2ccccc2N1NC(=O)c1ccc(Cl)c(S(N)(=O)=O)c1 (stereo unspecified) [Indapamide]	0.911	1.31	-4.93 (inactive)	6.67 (inactive)
CC(C)n1c(/C=C/C(O)CC(O)CC(=O)O)c(-c2ccc(F)cc2)c2ccccc21 (stereo unspecified) [Fluvastatin]	0.312	0.319	-15.7 (inactive)	-13.7 (inactive)
O=C(O)c1cccnc1 [Niacin]	1.05	0.998	9.03 (inactive)	7.38 (inactive)
Oc1ccc(C2CNCCc3c2cc(O)c(O)c3Cl)cc1 (stereo unspecified) [Fenoldopam]	0.941	0.611	-10.8 (inactive)	-45 (inactive)
CC1CCN(CCCC(=O)c2ccc(F)cc2)CC1 [Melperone hydrochloride]	0.816	0.519	-4.39 (inactive)	-12.5 (inactive)
Cc1nnc(SCC2=C(C(=O)O)N3C(=O)[C@@H](NC(=O)Cn4cnnn4)[C@H]3SC2)s1 [Cefazolin]	0.798	1.19	-6.67 (inactive)	6.84 (inactive)
Nc1nc2ccc(OC(F)(F)F)cc2s1 [Riluzole]	0.879	0.478	-26.1 (inactive)	-52.5 (inactive)
COc1ccc(-c2oc3c(CC=C(C)C)c(O[C@@H]4O[C@H](CO)[C@@H](O)[C@H](O)[C@H]4O)cc(O)c3c(=O)c2O[C@@H]2O[C@@H](C)[C@H](O)[C@@H](O)[C@H]2O)cc1 [Icariin]	0.673	0.958	-14.4 (inactive)	-5.53 (inactive)

SMILES	fiber score / MBP score ([1]; 1 µM)	fiber score / MBP score ([1]; 5 µM)	myelination ([2]; 1 µM)	myelination ([2]; 5 µM)
CNC(=C[N+](=O)[O-])NCCSCc1ccc(CN(C)C)o1 [Ranitidine]	0.594	1.03	-19.6 (inactive)	-7.22 (inactive)
Nc1c2c(nc3c1CCC3)CCCC2 [Amiridine]	0.702	0.8	-26.8 (inactive)	-17.6 (inactive)
CC1=Nc2ccc(Cl)cc2S(=O)(=O)N1 [Diazoxide]	1.25	0.573	5.81 (inactive)	-18.4 (inactive)
CC(C)OC(=O)C(C)(C)Oc1ccc(C(=O)c2ccc(Cl)cc2)cc1 [Fenofibrate]	0.901	0.661	-0.815 (inactive)	21.8 (inactive)
CCCc1nc(C(C)(C)O)c(C(=O)O)n1Cc1ccc(-c2ccccc2-c2nnn[nH]2)cc1 [Olmesartan]	0.778	0.698	-32.2 (inactive)	-45 (inactive)
Nc1nc2c(ncn2COC(CO)CO)c(=O)[nH]1 [Ganciclovir]	0.944	1	-5.82 (inactive)	7.82 (inactive)
COc1ccc2c(c1)c(CC(=O)O)c(C)n2C(=O)c1ccc(Cl)cc1 [Indomethacin]	0.699	0.877	-12.4 (inactive)	-7.64 (inactive)
C#C[C@]1(O)CC[C@H]2[C@@H]3CCc4cc(OC)ccc4[C@H]3CC[C@@]21C [Mestranol]	0.724	0.298	-6.5 (inactive)	-18 (inactive)
O=C(c1ccc(OCCN2CCCCC2)cc1)c1c(-c2ccc(O)cc2)sc2cc(O)ccc12 [Raloxifene]	0.211	0.788	-12.3 (inactive)	13.4 (inactive)
CC(C)NCC(O)COc1cccc2ccccc12 (stereo unspecified) [Propranolol]	1.55	0.95	9.85 (inactive)	1.55 (inactive)
NC(=O)N1c2ccccc2C=Cc2ccccc21 [Carbamazepine]	0.735	0.902	2.28 (inactive)	2.05 (inactive)
CC(CCc1ccccc1)NCC(O)c1ccc(O)c(C(N)=O)c1 (stereo unspecified) [Labetalol]	0.511	0.693	-16.1 (inactive)	-9.26 (inactive)
c1ccc2c(c1)CCCC2C1=NCCN1 (stereo unspecified) [Tyzine]	0.783	0.873	-6.18 (inactive)	-2.07 (inactive)
Nc1nc(=O)[nH]cc1F [Flucytosine]	0.88	0.855	-9.17 (inactive)	-9.52 (inactive)
CC(=O)[C@H]1CC[C@H]2[C@@H]3C[C@H](C)C4=CC(=O)CC[C@]4(C)[C@H]3[C@@H](O)C[C@]12C [Medrysone]	1.11	1.1	5.47 (inactive)	6.18 (inactive)
Clc1ccc2nsnc2c1NC1=NCCN1 [Tizanidine]	0.796	0.443	-26.5 (inactive)	-54.3 (inactive)
C[C@]12C=CC(=O)C=C1CC[C@@H]1[C@@H]2[C@@H](O)C[C@@]2(C)[C@H]1CC[C@]2(O)C(=O)COC(=O)CCC(=O)O [Prednisolone hemisuccinate]	0.88	1.08	1.93 (inactive)	-1.16 (inactive)
NC(N)=Nc1nc(CSCC/C(N)=N/S(N)(=O)=O)cs1 [Famotidine]	0.875	0.752	-13.8 (inactive)	-21.2 (inactive)
COc1c(N2CCNC(C)C2)c(F)cc2c(=O)c(C(=O)O)cn(C3CC3)c12 (stereo unspecified) [Gatifloxacin]	0.508	0.609	-17 (inactive)	-14.2 (inactive)
O=C(CCCN1CCC(O)(c2ccc(Cl)cc2)CC1)c1ccc(F)cc1 [Haloperidol]	0.526	0.498	-18 (inactive)	-13.9 (inactive)
C[C@H]1c2cccc(O)c2C(=O)C2=C(O)[C@]3(O)C(=O)C(C(N)=O)=C(O)[C@@H](N(C)C)[C@@H]3[C@@H](O)[C@@H]21 [Doxycycline]	0.798	0.815	-18.2 (inactive)	-0.977 (inactive)
CC[C@H]1OC(=O)[C@H](C)[C@@H](O[C@H]2C[C@@](C)(OC)[C@@H](O)[C@H](C)O2)[C@H](C)[C@@H](O[C@@H]2O[C@H](C)C[C@H](N(C)C)[C@H]2O)[C@](C)(O)C[C@@H](C)CN(C)[C@H](C)[C@@H](O)[C@]1(C)O [Azithromycin]	0.707	0.488	-7.57 (inactive)	-11.8 (inactive)
Cc1cccc(C)c1NC(=O)C1CCCCN1C (stereo unspecified) [Mepivacaine]	0.728	0.864	-12.3 (inactive)	-4.33 (inactive)
CCN1CCCC1CNC(=O)c1cc(S(N)(=O)=O)ccc1OC (stereo unspecified) [Sulpiride]	0.858	0.751	-10.3 (inactive)	-10.8 (inactive)
